Compound activity as filed in PubChem.
HTT-AS promoter: Primary qHTS for Identification of Small Molecule Activators of Huntingtin-Antisense Promoter Activity; HEK293 HTT-AS promoter firefly luciferase reporter, 24 h; response scale: percent change from vehicle, -100% = no light; Potency, µM (series often up to 57.5 µM), without a hit: at the top dose activity change, positive = activation, hits mostly activators; 48,000 tested, 0.24% active; also: nearly all actives have a fitted effect of over 55% in size
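HEK293 cells carrying firefly luciferase reporters were seeded at 2,500 per well in Opti-MEM and cultured for 24 h. They were then treated with compounds at up to 57.5 uM final for 24 h at 37 degrees C before Dual-Glo luminescence readout.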
mTORC1 inh: Acumen qHTS Assay for Inhibitors of the mTORC1 Signaling Pathway in MEF (Tsc2-/-, p53-/-) Cells: Sytravon. Tsc2-/- p53-/- MEF, phospho-rpS6 immunofluorescence/PI, 24 h. Potency, µM (titrated, usually from 38.3 µM), for inactives: at the highest dose activity change, negative = inhibition, usual class: inhibitors. 44,000 tested, 0.78% active;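 also: plate controls were DMSO for no effect and rapamycin for full effect; nearly all actives have a fitted effect of over 50% in size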
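Cell-based qHTS: Tsc2-/- p53-/- MEF, 24 h cpd, 37 °C; fix/perm, anti-phospho-S6 Alexa-488 + PI; Acumen 488 nm scan; pS6/PI ratio, % positive cells; rapamycin 7.5 nM = inhibition ref; PI count = viability.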
SKOV3 invasion: Primary qHTS assay for Inhibitors of ovarian cancer metastasis using an organotypic tumor microenvironment (TME) model. 46,000 tested, 0.1% active. SKOV3ip1-GFP adhesion/invasion on 3D omental model, fluorescence. Potency, µM (titrated, usually from 45.8 µM), for the others: top-dose activity change, negative = inhibition, usual class: inhibitors;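 also: plate controls were DMSO wells for no effect and tomatine positive control wells for full effect; nearly all actives have a fitted effect of over 65% in size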
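A 3D layer of primary human omental fibroblasts, mesothelial cells, fibronectin and collagen I, grown 48 hr, received SKOV3ip1-GFP cells in serum-free medium plus compounds at 0.36-46 umol/L. After 2 hr RT and 16 hr 37 C, fixed adherent GFP cells were counted; normalized to DMSO and tomatine.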
PMP22 txn prim: Cell-based coincidence reporter assay to measure PMP22 gene transcription in S16 Pmp22-F2sN cells - Primary screen. S16 Pmp22-F2sN Schwann cells, FLuc/NLuc coincidence luminescence, 24 h. Potency, µM (series often up to 57.5 µM), inactives show at the highest dose activity change, negative = inhibition, usual class: inhibitors. 43,000 tested, 2% active; active = clear falling dose curves in both reporters; inconclusive = both reporters move, but less clearly or upward; inactive = either reporter flat; the % is the NLuc reporter signal; also: % is scaled to controls: 0 for no effect and ±100 for the full control effect
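Luminescent read-out of sequential FLuc and NLuc signals from a reporter embedded in the Pmp22 3' UTR of S16 Schwann cells, taken after 24 h compound exposure at 37C; compounds reducing both signals score as inhibitors of expression.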
HTT prom inh: Primary qHTS for Identification of Small Molecule Inhibitors of Huntingtin Promoter Activity; HEK293 HTT promoter firefly luciferase reporter, 24 h; Potency, µM (top dose mostly 57.5 µM), for inactives: at the top dose activity change, negative = inhibition, most hits filed as inhibitors; 48,000 tested, 0.93% active; AID 1508623, 2021; also: nearly all actives have a fitted effect of over 50% in size
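HEK293 luciferase promoter-reporter cells (2,500/well) plated 24 h, then compounds added at up to 57.5 uM final for 24 h at 37 °C. Firefly luminescence by Dual-Glo, normalized to vehicle (0%) and zero RLU (-100%).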
S16 F2sN tox: Cell viability qHTS assay in S16 Pmp22-F2sN cells; AID 1508642, 2021; S16 Pmp22-F2sN Schwann cells (luciferase reporters placed in the Pmp22 gene) viability, CellTiter-Glo, 24 h; 43,000 tested, 0.48% active; Potency, µM (doses to about 57.5 µM), without a hit: at the highest dose activity change, negative = cytotoxicity, most hits filed as cytotoxic; also: % is scaled to controls: 0 for no effect and ±100 for the full control effect; nearly all actives have a fitted effect of over 65% in size
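S16 Schwann cells carrying the Pmp22-F2sN reporter, seeded in 1536-well format, were exposed to library compounds for 24 h at 37C. Viability was read as CellTiter-Glo luminescence after 15 min at room temperature.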
Starred values were filed as active, the others as inactive; i = inactive; ? = inconclusive; . = no result shown; ! = repeats disagree. Only some compounds are listed: those with a hit (about 3.6% of all), similar ones and a draw of the others. Unless noted, calls follow the shape of the dose curve; as a rule, active = well fitted curve in the direction sought with a large enough effect; inconclusive = small, poorly fitted or top-dose-only effect, or another doubt; inactive = no such curve, though single readings can be large; an effect the other way counts as inactive or inconclusive. Potency is read from the fitted curve at half-maximal effect.

SMILES	HTT-AS promoter	mTORC1 inh	SKOV3 invasion	PMP22 txn prim	HTT prom inh	S16 F2sN tox
CCc1ccc(NC(=O)c2cc(=O)c3ccc(C)c(C)c3o2)cc1	-41%	?	-19%	16µM*	?	?
O=C(CSc1nc(-c2ccccc2)no1)N1CCN(c2ccccc2F)CC1	-9%	7%	1%	-19%	8%	3%
CC[C@H]1OC(=O)[C@H](C)[C@@H](O[C@H]2C[C@@](C)(OC)[C@@H](O)[C@H](C)O2)[C@H](C)[C@@H](O[C@@H]2O[C@@H](C)C[C@H](N(C)C)[C@@H]2O)[C@](C)(O)C[C@@H](C)C(=O)[C@H](C)[C@@H](O)[C@]1(C)O	-12%	.	-10%	.	0%	.
Cc1c(Cn2c(C)nc3c(C(=O)O)cc(N4CCOCC4)cc32)cccc1C(F)(F)F	-31%	.	16%	.	-14%	.
Cc1ccc(CCNC(=O)C2CCCN(Cc3nc(-c4cccc(Cl)c4)oc3C)C2)cc1 (centres undefined)	-65%	1%	-43%	?	-23%	?
COc1cc(C2CC(=O)c3c([nH]c(C(=O)OCC4CCCCC4)c3C)C2)cc(OC)c1OC (centres undefined)	-51%	-20%	18%	5.7µM*	?	-11%
COCc1cc(C)nc2sc(C(=O)Nc3ccc(C(C)=O)cc3)c(N)c12	?	-9%	3%	?	44%	0%
CCn1c(=O)sc2cc(NS(=O)(=O)c3ccc(F)c(C)c3)ccc21	-52%	-17%	i	?	14µM*	-15%
Cc1ccc(NC(=O)N2CCN(c3ccc(Cl)c(Cl)c3)CC2)cc1	-31%	-20%	-3%	?	?	-30%
Cc1cc(NC(=O)c2ccccc2F)ccc1-c1nc2ccccc2s1	0.89µM*	-7%	3%	-3%	49%	-2%
CCOC(=O)c1ccc(N2C(=O)c3n[nH]c(-c4cccs4)c3C2c2cccc(F)c2)cc1 (centres undefined)	-25%	18µM*	?	?	?	-17%
C[C@@]1(C(=O)Nc2ccc(F)nc2)CCCN1c1nc(Nc2cc(C3CC3)[nH]n2)c2cccn2n1	-46%	.	-26%	.	?	.
O=C(CSc1c2c(nc3ccc(Cl)cc13)CCCC2)N1CCN(c2ccc(Cl)cc2)CC1	-14%	1%	-5%	?	2%	-2%
O=C1NC(=O)C(=Cc2ccc(-c3ccc(F)cc3)o2)S1	-14%	.	-18%	.	-18%	.
CCOc1ccc(-c2cc(C(=O)N3CCN(c4ccc(C)cc4)C(C)C3)c3ccccc3n2)cc1 (centres undefined)	1.8µM*	-6%	4%	-6%	9%	0%
Cc1ccc(NC(=O)Cc2ccc(-n3c(C)nc4cccnc43)cc2)c(Cl)c1	-41%	-11%	9%	?	8.9µM*	-27%
CCN(c1ccccc1)S(=O)(=O)c1cc(C(=O)Nc2ccc(Br)cc2)ccc1F	-42%	15µM*	-43%	?	?	-17%
Cc1cccc2nc(-c3ccccn3)c(Nc3ccccc3)n12	-41%	-11%	-14%	?	?	-6%
O=C(Nc1ccc2oc(-c3cc(Br)ccc3Cl)nc2c1)c1cc2ccccc2o1	-43%	4.1µM*	?	?	?	?
